Assay results reported in PubChem BioAssay (NCATS).
Records with an inconclusive call do not appear. Where a call stands in place of a potency, no number is given. Activity calls are given as the source filed them. The call rests on the fitted dose curve.

test: Cytotoxicity counterscreen for inhibitors of SARS-CoV-2 cell entry (AID 1645845); conditions: cell viability (SARS-CoV-2 entry assay cells); series mostly up to 57.1 µM; activity change, negative = cytotoxicity: at the top concentration; further: nearly all actives have a fitted effect of over 50% in size
Procedure, shortened: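 Expi293F/hACE2 cells seeded overnight; cpd pin-transferred in DMSO, 1 h preincubation, + media, 48 h 37 C 5% CO2; ATPLite 1step luminescence; normalized to cells and no cells.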
Potency means the concentration at half of the fitted maximal effect.

| Compound | outcome | activity change, negative = cytotoxicity | Potency |
| --- | --- | --- | --- |
| CC(C)C(=O)OCC(=O)[C@@]12OC(C3CCCCC3)O[C@@H]1C[C@H]1[C@@H]3CCC4=CC(=O)C=C[C@]4(C)[C@H]3[C@@H](O)C[C@@]12C (stereo partly specified) | inactive |  |  |
| CC1=C(C(=O)OCCN(Cc2ccccc2)c2ccccc2)C(c2cccc([N+](=O)[O-])c2)C(P2(=O)OCC(C)(C)CO2)=C(C)N1 (stereo unspecified) |  | -11% (inactive) |  |
| CC[C@H]1[C@@H](O)[C@@H]2[C@H](CC[C@]3(C)[C@@H]([C@H](C)CCC(=O)O)CC[C@@H]23)[C@@]2(C)CC[C@@H](O)C[C@@H]12 | inactive |  |  |
| CCCC(=O)O[C@]1(C(=O)COC(=O)CC)[C@@H](C)C[C@H]2[C@@H]3CCC4=CC(=O)C=C[C@]4(C)[C@@]3(F)[C@@H](O)C[C@@]21C | inactive |  |  |
| OC[C@H]1O[C@@H](OC[C@H]2O[C@@H](O[C@@H]3[C@@H](O)[C@H](O)O[C@H](CO)[C@H]3O)[C@H](O)[C@@H](O[C@@H]3O[C@H](CO)[C@@H](O)[C@H](O)[C@H]3O)[C@@H]2O)[C@H](O)[C@@H](O)[C@@H]1O | inactive |  |  |
| CC(C)[C@H]1CC[C@H](C)C[C@H]1O | inactive |  |  |
| CCC1(C)OC(=O)N(C)C1=O (stereo unspecified) | inactive |  |  |
| OC[C@H]1O[C@@H](OCCc2ccc(O)cc2)[C@H](O)[C@@H](O)[C@@H]1O | inactive |  |  |
| CCCCC[C@H](O)/C=C/[C@@H]1[C@@H](C/C=C/CCCC(=O)O)[C@@H](O)C[C@H]1O |  | -4.09% (inactive) |  |
| CCCc1ccc(C(=O)O)cc1 | inactive |  |  |
| C[C@]12C=CC(=O)C=C1CCC1C2[C@@H](O)C[C@@]2(C)C1CC[C@]2(O)C(=O)COC(=O)CCC(=O)O (stereo partly specified) |  | -11.1% (inactive) |  |
| Cc1cc(Nc2ccccc2C(=O)O)ccc1Cl | inactive |  |  |
| C[C@@H]1CCC[C@H](C)N1NC(=O)c1ccc(Cl)c(S(N)(=O)=O)c1 | inactive |  |  |
| CN(C)CC(=O)O |  | -14.5% (inactive) |  |
| C[C@H]1O[C@]2(CS1)CN1CCC2CC1 | inactive |  |  |
| CCCC(=O)Nc1ncnc2c1ncn2C1O[C@@H]2COP(=O)(O)O[C@H]2[C@H]1OC(=O)CCC (stereo partly specified) |  | -20.2% (inactive) |  |

| Compound | outcome | activity change, negative = cytotoxicity | Potency |
| --- | --- | --- | --- |
| CNC(=O)c1c(I)c(C(=O)NCC(=O)Nc2c(I)c(C(=O)O)c(I)c(C(=O)NCCO)c2I)c(I)c(N(C)C(C)=O)c1I |  | 4.04% (inactive) |  |
| O=C(O)CSc1nnc(Br)n1-c1ccc(C2CC2)c2ccccc12 |  | 3.96% (inactive) |  |
| NC(=O)[C@H]1O[C@@H](O)[C@H](O)[C@@H](O)[C@@H]1O | inactive [at 171 µM] |  |  |
| CCCCCCCCCCCCCCCCCCCCCCCCCCCCO | inactive [at 0.702 µM] |  |  |
| O=C(N[C@H]1CCS[C@H]2CCC[C@@H](C(=O)O)N2C1=O)[C@@H](S)Cc1ccccc1 |  | -1.71% (inactive) |  |
| O=C(O)C1=C(CSc2nnnn2CS(=O)(=O)O)CS[C@@H]2[C@@H](NC(=O)[C@H](O)c3ccccc3)C(=O)N12 | inactive |  |  |
| CC(C)OC(=O)Nc1ccc2nc(-c3cscn3)[nH]c2c1 |  |  | 7.08 µM (active) |
| Cc1cc(O)ccc1C(C)(C)C | inactive |  |  |
| N#Cc1cc(-c2n[nH]c(-c3ccncc3)n2)ccn1 |  | 2.9% (inactive) |  |
| FC(F)(F)C(F)(F)C(F)(F)C(F)(F)C(F)(F)C(F)(F)F | inactive |  |  |
| NC(=O)[C@@H]1CC[C@@H]2CN1C(=O)N2OS(=O)(=O)O | inactive |  |  |
| CCc1ccc(Nc2c(F)c(F)cc(F)c2F)c(CC(=O)O)c1 | inactive |  |  |
| CC(C)(C)NC(=O)[C@H]1CC[C@H]2[C@@H]3CC=C4C=C(C(=O)O)CC[C@]4(C)[C@H]3CC[C@]12C |  | -11.9% (inactive) |  |
| O=C(Cn1c(=O)sc2ccc(Cl)cc21)N1CCN(CCO)CC1 | inactive |  |  |
| C=C1CCN([C@H](C)[C@](O)(Cn2cncn2)c2ccc(F)cc2F)CC1 | inactive |  |  |
